These results are taken from PubChem BioAssay.

Unmarked numbers belong to inactive results.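 How the source made its calls, unless noted: active means viability at or below 27.92% in each of two runs, the all-compound median minus 4 SD; inconclusive means no clear call, values can overlap the other calls; inactive means the rest.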 Records with an inconclusive call do not appear.

One assay is described as follows: viability gain of MRP-1-high H69AR cells under doxorubicin, pilot screen, MRP-1 activator project, CellTiter-Glo, duplicate (AID 807;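 active means viability increase at or above a cutoff of the median across tested compounds plus 3 SD, cut at about 8.5% in these data, passing the limit was not always enough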;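 further: compound pretreatment 18-22 h then 72 h combined with doxorubicin; 0% = doxorubicin alone and 100% = vehicle without doxorubicin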). The following applies: H69AR viability with doxorubicin, CellTiter-Glo luminescence; at 10 µM; stronger effect = higher value. On the technique in general: In ATP-based viability assays light output follows the ATP content of the culture.
As to `CCOC(=O)/C(C#N)=C1/C=Nc2ccccc2N1`, the viability increase is -1.54%.

With `CNS(=O)(=O)c1ccc(Oc2ccc(S(=O)(=O)NC)cc2)cc1`, the viability increase was -0.17%.

As to `O=C(O)CN1C(=O)C2C3C=CC(C3)C2C1=O` (centres undefined), the viability increase is 0.28%.

As to `Cc1cc(C)c(NC(=O)c2ccc(S(=O)(=O)N3CCOCC3)cc2)c(C)c1`, the viability increase was -2.1%.

Consider `CC1=C(C(=O)N2CCOCC2)C(c2cccs2)NC(=O)N1` (centres undefined), for which the viability increase was -0.8%.

`Cc1ccc(OCC(=O)NCc2ccccn2)c(Br)c1`: the viability increase is -1.45%.

The nature of a further assay: growth suppression of beta-catenin knockout HCT116, pilot screen, human colon tumor cells (AID 823;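 active means cell viability at or below a set limit in both duplicate runs, the limit being the all-compound median minus 4 SD, cut at about 23% in these data, passing the limit was not always enough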;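 further: 0% = wells killed by 20 µM Hyamine and 100% = untreated DMSO cell wells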). The following applies: CellTiter-Glo, 60 h, at 10 µM, stronger effect = lower value.
Turning to `Cc1noc(C)c1S(=O)(=O)N1CCC(C(=O)N2CCC(N3CCCCC3)CC2)CC1`, the viability (in general, a read-out of living cells in per cent, often relative to untreated cells) is 101%.

As to `COc1ccc(CNc2nc3c(c(=O)[nH]c(=O)n3C)n2Cc2ccccc2C)cc1`, the viability is 96.2%.

For `Cc1ccc(-c2nc(-c3ccccc3)no2)c(Cl)c1`, the viability is 78.9%.

On to `Cc1nnc(Sc2nc3c(c(=O)[nH]c(=O)n3C)n2Cc2ccccc2Cl)s1`, for which the viability was 96.8%.

As to `COc1ccc(N2C(=O)CC(c3ccc(OC(C)C)cc3)C2=O)cc1` (centres undefined), the viability is 97.9%.

Turning to `Cc1ccc(-n2nnc3c(=O)n(CC(=O)OCc4ccccc4)cnc32)cc1`, the viability is 92.6%.

Turning to `Cc1cc(Oc2ccccc2)nc2ccc(O)cc12`, the viability was 89.9%.

Turning to `Cc1ccc(C(=O)N2CCN(c3ccccc3)CC2)cc1C`, the viability is 101%.

In the case of `CC(=O)N1CCN(CCN=CC2=C(O)CC(c3cccs3)CC2=O)CC1` (centres undefined), the viability is 93.1%.

As for `Cc1cc(C)cc(OCCCCCNCCO)c1`, the viability is 87.6%.

In the case of `Cc1ccnc(SCCn2c(N3CCC(C)CC3)nc3c2c(=O)[nH]c(=O)n3C)n1`, the viability was 106%.

Consider `CN(CCCNC(=O)C1CCC(=O)N1Cc1ccc(F)cc1)c1ccccc1` (centres undefined), for which the viability was 95.5%.

Consider `COC(=O)Nc1c(C(=O)OC)cc(OC)c(OC)c1OC`, for which the viability was 94.7%.

In the case of `CCCn1c(C(C)NC(C)=O)nc2ccccc21` (centres undefined), the viability was 99.2%.

With `CCC1CCCCN1Cc1ccc(OC)c(OC)c1` (centres undefined), the viability is 87.8%.

Take `CCOC(=O)N1CCN(CC(=O)Nc2ccc(C)cc2)CC1`: the viability was 98.3%.

As for `Cc1cccc(Cn2c(SCCN3CCOCC3)nc3c2c(=O)n(C)c(=O)n3C)c1`, the viability is 103%.

For the molecule `COc1cccc(C(c2sc3ncnn3c2O)N2CCN(C(=O)c3ccco3)CC2)c1` (centres undefined), the viability was 104%.

`CCN1CCN(C(=O)C2CCN(Cc3nc(-c4ccc(Cl)cc4)oc3C)CC2)CC1`: the viability was 85.8%.

With `CCOC(=O)CC1C(=O)NCCN1Cc1cccc(OC)c1` (centres undefined), the viability was 100%.

Take `COc1cccc(-c2nc3cc(C)ccc3o2)c1`: the viability was 87.2%.

As for `COCCSc1nc2c(c(=O)[nH]c(=O)n2C)n1CCC(C)C`, the viability was 103%.

With `O=C(CCCN1C(=O)CSc2ncccc21)N1CCN(Cc2ccccc2)CC1`, the viability is 92.4%.

Turning to `Cc1cc(C)n(C(=O)CCN2C(=O)c3ccccc3C2=O)n1`, the viability was 94.9%.

On to `CCCC(=O)c1ccc(N2CCCCCC2)c(F)c1`, for which the viability was 85.9%.

On to `O=C(Nc1c(C(=O)O)oc2ccc(Br)cc12)c1ccccc1`, for which the viability is 101%.

`CCC(=O)Nc1sc2c(c1C(N)=O)CCN(C(C)=O)C2`: the viability is 103%.

Regarding `CS(=O)(=O)c1ccc(N)cc1`, the viability was 103%.

Turning to `O=C1CC(c2cccnc2)c2cc3c(cc2N1)OCCO3` (centres undefined), the viability is 91.5%.

As for `COCCNC(=O)Cn1ncc2ccsc2c1=O`, the viability was 107%.

`COc1cc(NC(=O)C2CCCN2S(=O)(=O)c2ccc3c(c2)CCC(=O)N3)cc(OC)c1` (centres undefined): the viability is 97.7%.

Consider `CC(C)n1c(SCc2ccccc2F)nc2c1c(=O)n(C)c(=O)n2C`, for which the viability is 82.7%.

In the case of `CCOC(=O)c1c(C)oc2ccc(OC(=O)N3CCOCC3)cc12`, the viability was 93.8%.

For `CCOC(=O)/C(C#N)=C1/C=Nc2ccccc2N1`, the viability is 103%.

Turning to `CNS(=O)(=O)c1ccc(Oc2ccc(S(=O)(=O)NC)cc2)cc1`, the viability is 86.7%.

On to `O=C(O)CN1C(=O)C2C3C=CC(C3)C2C1=O` (centres undefined), for which the viability was 102%.

On to `Cc1cc(C)c(NC(=O)c2ccc(S(=O)(=O)N3CCOCC3)cc2)c(C)c1`, for which the viability was 101%.

In the case of `CC1=C(C(=O)N2CCOCC2)C(c2cccs2)NC(=O)N1` (centres undefined), the viability is 99.8%.

Consider `Cc1ccc(OCC(=O)NCc2ccccn2)c(Br)c1`, for which the viability is 97.8%.

A further assay is described as follows: growth suppression of PTEN-deleted HCT116, pilot screen, cell-based, HCT116 clonal line, CellTiter-Glo (AID 824).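 Further: 0% = 20 µM Hyamine control and 100% = vehicle cell control.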 The following applies: 60 h, at 10 µM, stronger effect = lower value.
Consider `Cc1noc(C)c1S(=O)(=O)N1CCC(C(=O)N2CCC(N3CCCCC3)CC2)CC1`, for which the viability is 102%.

Regarding `COc1ccc(CNc2nc3c(c(=O)[nH]c(=O)n3C)n2Cc2ccccc2C)cc1`, the viability is 89.5%.

Consider `Cc1ccc(-c2nc(-c3ccccc3)no2)c(Cl)c1`, for which the viability was 78%.

For the molecule `Cc1nnc(Sc2nc3c(c(=O)[nH]c(=O)n3C)n2Cc2ccccc2Cl)s1`, the viability was 90.5%.

`COc1ccc(N2C(=O)CC(c3ccc(OC(C)C)cc3)C2=O)cc1` (centres undefined): the viability is 104%.

For the molecule `Cc1ccc(-n2nnc3c(=O)n(CC(=O)OCc4ccccc4)cnc32)cc1`, the viability was 91.1%.

For the molecule `Cc1cc(Oc2ccccc2)nc2ccc(O)cc12`, the viability was 80.2%.

For the molecule `Cc1ccc(C(=O)N2CCN(c3ccccc3)CC2)cc1C`, the viability is 97.7%.

Turning to `CC(=O)N1CCN(CCN=CC2=C(O)CC(c3cccs3)CC2=O)CC1` (centres undefined), the viability was 103%.

Turning to `Cc1cc(C)cc(OCCCCCNCCO)c1`, the viability was 86.5%.

With `Cc1ccnc(SCCn2c(N3CCC(C)CC3)nc3c2c(=O)[nH]c(=O)n3C)n1`, the viability is 100%.

As to `CN(CCCNC(=O)C1CCC(=O)N1Cc1ccc(F)cc1)c1ccccc1` (centres undefined), the viability is 90.5%.

`COC(=O)Nc1c(C(=O)OC)cc(OC)c(OC)c1OC`: the viability was 97.4%.

In the case of `CCCn1c(C(C)NC(C)=O)nc2ccccc21` (centres undefined), the viability was 90.7%.

In the case of `CCC1CCCCN1Cc1ccc(OC)c(OC)c1` (centres undefined), the viability was 96.9%.

On to `CCOC(=O)N1CCN(CC(=O)Nc2ccc(C)cc2)CC1`, for which the viability was 100%.

As to `Cc1cccc(Cn2c(SCCN3CCOCC3)nc3c2c(=O)n(C)c(=O)n3C)c1`, the viability was 91%.

In the case of `COc1cccc(C(c2sc3ncnn3c2O)N2CCN(C(=O)c3ccco3)CC2)c1` (centres undefined), the viability was 101%.

Take `CCN1CCN(C(=O)C2CCN(Cc3nc(-c4ccc(Cl)cc4)oc3C)CC2)CC1`: the viability was 79.7%.

As to `CCOC(=O)CC1C(=O)NCCN1Cc1cccc(OC)c1` (centres undefined), the viability was 108%.

In the case of `COc1cccc(-c2nc3cc(C)ccc3o2)c1`, the viability was 75.4%.

Turning to `COCCSc1nc2c(c(=O)[nH]c(=O)n2C)n1CCC(C)C`, the viability is 97.3%.

With `O=C(CCCN1C(=O)CSc2ncccc21)N1CCN(Cc2ccccc2)CC1`, the viability is 91.7%.

In the case of `Cc1cc(C)n(C(=O)CCN2C(=O)c3ccccc3C2=O)n1`, the viability was 103%.

Turning to `CCCC(=O)c1ccc(N2CCCCCC2)c(F)c1`, the viability is 87.3%.

On to `O=C(Nc1c(C(=O)O)oc2ccc(Br)cc12)c1ccccc1`, for which the viability is 99.5%.

`CCC(=O)Nc1sc2c(c1C(N)=O)CCN(C(C)=O)C2`: the viability was 105%.

Consider `CS(=O)(=O)c1ccc(N)cc1`, for which the viability was 88.9%.

Turning to `O=C1CC(c2cccnc2)c2cc3c(cc2N1)OCCO3` (centres undefined), the viability is 91.9%.

Turning to `COCCNC(=O)Cn1ncc2ccsc2c1=O`, the viability was 100%.

For the molecule `COc1cc(NC(=O)C2CCCN2S(=O)(=O)c2ccc3c(c2)CCC(=O)N3)cc(OC)c1` (centres undefined), the viability is 105%.

Regarding `CC(C)n1c(SCc2ccccc2F)nc2c1c(=O)n(C)c(=O)n2C`, the viability is 76.5%.

Regarding `CCOC(=O)c1c(C)oc2ccc(OC(=O)N3CCOCC3)cc12`, the viability is 89.6%.

For the molecule `CCOC(=O)/C(C#N)=C1/C=Nc2ccccc2N1`, the viability is 89.8%.

Take `CNS(=O)(=O)c1ccc(Oc2ccc(S(=O)(=O)NC)cc2)cc1`: the viability is 83.9%.

`O=C(O)CN1C(=O)C2C3C=CC(C3)C2C1=O` (centres undefined): the viability is 88%.

For the molecule `Cc1cc(C)c(NC(=O)c2ccc(S(=O)(=O)N3CCOCC3)cc2)c(C)c1`, the viability is 98.1%.

As to `CC1=C(C(=O)N2CCOCC2)C(c2cccs2)NC(=O)N1` (centres undefined), the viability was 99.9%.

For the molecule `Cc1ccc(OCC(=O)NCc2ccccn2)c(Br)c1`, the viability was 95%.
